The values below come from ChEMBL document CHEMBL3988442, “University of Dundee, Small-Polar-MMV Screening Library” (2021).

For some of these results: Results with a measured potency or affinity are listed apart.

Holding throughout (design): scale not given: direction of the effect not stated beside the values
Assay [1] addresses Protein translocase subunit SecA (Escherichia coli (strain K12)) (UniProt P10408). The experiment in a line: Assay to Identify E. coli SecA ATPase Inhibitors. The assay is classed as functional. As to conditions: 30 µM.
Assay [2] deals with T1, Ubiquitin-activating enzyme e1, putative (Leishmania donovani (strain BPK282A1)) (UniProt E9BSI1).
T1 sequence (whole entry): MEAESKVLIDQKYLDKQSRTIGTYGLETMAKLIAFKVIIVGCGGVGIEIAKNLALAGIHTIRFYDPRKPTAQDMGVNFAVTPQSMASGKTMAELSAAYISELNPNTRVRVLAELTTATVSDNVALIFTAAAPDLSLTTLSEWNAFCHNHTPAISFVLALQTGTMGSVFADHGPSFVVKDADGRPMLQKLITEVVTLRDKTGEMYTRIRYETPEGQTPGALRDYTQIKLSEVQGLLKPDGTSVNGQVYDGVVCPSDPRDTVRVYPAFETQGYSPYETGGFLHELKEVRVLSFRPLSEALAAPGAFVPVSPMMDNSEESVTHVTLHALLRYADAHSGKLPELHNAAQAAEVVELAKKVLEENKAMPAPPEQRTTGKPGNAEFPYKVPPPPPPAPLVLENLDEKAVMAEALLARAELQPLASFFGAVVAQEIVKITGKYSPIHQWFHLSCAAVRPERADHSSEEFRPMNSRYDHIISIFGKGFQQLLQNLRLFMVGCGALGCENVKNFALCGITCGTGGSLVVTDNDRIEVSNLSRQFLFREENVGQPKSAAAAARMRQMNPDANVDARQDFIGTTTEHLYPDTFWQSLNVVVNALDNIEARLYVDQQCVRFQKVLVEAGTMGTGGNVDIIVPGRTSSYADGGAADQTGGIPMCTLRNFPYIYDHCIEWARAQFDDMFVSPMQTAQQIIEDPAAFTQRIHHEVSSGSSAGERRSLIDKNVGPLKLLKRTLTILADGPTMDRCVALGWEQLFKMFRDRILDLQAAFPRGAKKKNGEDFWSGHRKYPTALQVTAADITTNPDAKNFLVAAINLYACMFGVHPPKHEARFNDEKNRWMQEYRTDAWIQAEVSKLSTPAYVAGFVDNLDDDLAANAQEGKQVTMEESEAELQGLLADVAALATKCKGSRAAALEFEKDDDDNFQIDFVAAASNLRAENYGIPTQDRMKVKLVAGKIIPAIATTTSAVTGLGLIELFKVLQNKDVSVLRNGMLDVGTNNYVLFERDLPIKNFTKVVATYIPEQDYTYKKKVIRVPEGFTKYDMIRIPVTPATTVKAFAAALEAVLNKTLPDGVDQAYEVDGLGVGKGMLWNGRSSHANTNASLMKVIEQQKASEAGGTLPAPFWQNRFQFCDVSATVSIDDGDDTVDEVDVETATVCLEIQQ
The experiment in a line: Leishmania donovani Ubiquitin Activating Enzyme (LdE1). The assay is classed as functional. The settings on record: 30 µM.

Assay [3] concerns the target AMP-activated protein kinase, AMPK (Homo sapiens) (UniProt P54646+O43741+P54619+Q9UGJ0+Q9Y478+Q13131+Q9UGI9). The experiment in a line: AMP-dependent Kinase enzyme assay. An in vitro enzyme assay that detects ADP turnover that is directly proportional to AMPK activity. This uses naive AMPK that is activated during the assay with MK-8722. It counts as functional. The settings on record: 30 µM.

Assay [4] addresses Sialic acid-binding Ig-like lectin 9 (Homo sapiens) (UniProt Q9Y336). The experiment in a line: Hs-Siglec9 ALPHAscreen SOP 20170721. As to conditions: 10 µM.
A further assay deals with Trypanosoma cruzi. The experiment in a line: Trypanosoma cruzi phosphomannomutase and mannose-1-phosphate guanylyltransferase assay. It counts as functional. The settings on record: 10 µM.
The target of assay [5] is T2, Arginase-2, mitochondrial (Homo sapiens) (UniProt P78540).
T2 sequence (whole entry): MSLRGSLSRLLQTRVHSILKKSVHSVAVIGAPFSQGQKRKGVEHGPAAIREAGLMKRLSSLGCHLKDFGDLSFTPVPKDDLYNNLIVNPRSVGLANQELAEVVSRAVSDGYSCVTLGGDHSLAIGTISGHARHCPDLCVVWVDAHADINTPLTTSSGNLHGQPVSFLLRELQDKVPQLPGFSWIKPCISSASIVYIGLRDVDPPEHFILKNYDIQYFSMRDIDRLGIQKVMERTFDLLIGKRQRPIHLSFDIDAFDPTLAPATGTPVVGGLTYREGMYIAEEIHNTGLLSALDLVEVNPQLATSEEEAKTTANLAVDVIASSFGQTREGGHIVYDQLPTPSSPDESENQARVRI
The experiment in a line: in vitro enzyme assay to detect the production of urea directly proportional to the activity of Arginase II. Also: in the data most compounds retested in dose-response had high values. It counts as functional. As to conditions: 33.3 µM.

Assay [6] addresses T3, Proteasome subunit beta (Trypanosoma cruzi) (UniProt O96673).
T3 sequence (whole entry): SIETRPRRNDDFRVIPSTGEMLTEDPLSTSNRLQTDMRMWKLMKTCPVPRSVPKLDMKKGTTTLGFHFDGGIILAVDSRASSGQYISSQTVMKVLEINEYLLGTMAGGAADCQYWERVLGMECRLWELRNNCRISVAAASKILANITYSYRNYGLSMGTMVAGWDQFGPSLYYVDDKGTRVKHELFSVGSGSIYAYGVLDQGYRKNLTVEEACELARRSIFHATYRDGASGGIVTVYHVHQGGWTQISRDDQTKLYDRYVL
The experiment in a line: Trypanosoma cruzi proteasome chymotrypsin-like activity (TcProtChymo) assay. Also: in the data most compounds retested in dose-response had high values. It counts as functional. The settings on record: 9.37 µM.

A further assay is filed under the species Homo sapiens. The experiment in a line: To identify inhibition of the IFN signalling (Jak-Stat) pathway via expression of an eGFP reporter gene under the control of an IFN-stimulated response element (ISRE) containing MxA promoter. The assay is classed as functional. As to conditions: 30 µM. Background: A reporter such as luciferase makes a cellular process visible.

The target of assay [7] is T4, Tyrosyl-tRNA synthetase, putative (Trypanosoma cruzi (strain CL Brener)) (UniProt Q4DSP6).
T4 sequence (whole entry): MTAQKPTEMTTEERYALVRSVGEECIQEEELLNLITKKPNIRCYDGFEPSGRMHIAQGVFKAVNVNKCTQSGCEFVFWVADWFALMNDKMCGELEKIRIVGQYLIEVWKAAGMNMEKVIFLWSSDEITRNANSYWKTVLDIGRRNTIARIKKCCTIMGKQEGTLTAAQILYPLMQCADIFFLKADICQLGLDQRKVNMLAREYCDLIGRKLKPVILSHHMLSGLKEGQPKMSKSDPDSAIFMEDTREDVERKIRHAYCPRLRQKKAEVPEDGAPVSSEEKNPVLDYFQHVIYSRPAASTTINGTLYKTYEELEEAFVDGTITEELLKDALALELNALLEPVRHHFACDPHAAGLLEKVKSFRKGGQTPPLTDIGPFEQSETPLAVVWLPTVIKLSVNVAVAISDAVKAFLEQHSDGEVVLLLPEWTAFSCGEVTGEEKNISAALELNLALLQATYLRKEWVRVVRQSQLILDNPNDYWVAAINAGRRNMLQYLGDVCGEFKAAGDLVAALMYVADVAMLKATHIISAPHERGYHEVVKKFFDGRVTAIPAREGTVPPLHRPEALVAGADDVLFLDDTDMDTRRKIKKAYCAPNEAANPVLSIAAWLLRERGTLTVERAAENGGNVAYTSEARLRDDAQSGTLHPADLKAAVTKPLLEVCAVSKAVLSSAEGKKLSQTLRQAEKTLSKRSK
Kind of assay: Trypanosoma cruzi tyrosyl tRNA synthetase (TcYRS) _High Tyrosine SOP. Also: in the data most compounds retested in dose-response had high values. The assay is classed as functional. The settings on record: 30 µM.

The target in assay [8] is T4, Tyrosyl-tRNA synthetase, putative (Trypanosoma cruzi (strain CL Brener)). The experiment in a line: Trypanosoma cruzi tyrosyl tRNA synthetase (TcYRS) SOP. The settings on record: 30 µM. It counts as functional.
For assay [9], the target named is Chromo domain-containing protein 1 (Saccharomyces cerevisiae (strain ATCC 204508 / S288c) (Baker's yeast)) (UniProt P32657). Kind of assay: ScCHD-1 Enzyme Inhibition Assay. Also: in the data most compounds retested in dose-response had high values. As to conditions: 30 µM. The assay is classed as functional.
Chain of Chromo domain-containing protein 1 (Saccharomyces cerevisiae (strain ATCC 204508 / S288c) (Baker's yeast)) (P32657 whole entry, the tested form may be a part): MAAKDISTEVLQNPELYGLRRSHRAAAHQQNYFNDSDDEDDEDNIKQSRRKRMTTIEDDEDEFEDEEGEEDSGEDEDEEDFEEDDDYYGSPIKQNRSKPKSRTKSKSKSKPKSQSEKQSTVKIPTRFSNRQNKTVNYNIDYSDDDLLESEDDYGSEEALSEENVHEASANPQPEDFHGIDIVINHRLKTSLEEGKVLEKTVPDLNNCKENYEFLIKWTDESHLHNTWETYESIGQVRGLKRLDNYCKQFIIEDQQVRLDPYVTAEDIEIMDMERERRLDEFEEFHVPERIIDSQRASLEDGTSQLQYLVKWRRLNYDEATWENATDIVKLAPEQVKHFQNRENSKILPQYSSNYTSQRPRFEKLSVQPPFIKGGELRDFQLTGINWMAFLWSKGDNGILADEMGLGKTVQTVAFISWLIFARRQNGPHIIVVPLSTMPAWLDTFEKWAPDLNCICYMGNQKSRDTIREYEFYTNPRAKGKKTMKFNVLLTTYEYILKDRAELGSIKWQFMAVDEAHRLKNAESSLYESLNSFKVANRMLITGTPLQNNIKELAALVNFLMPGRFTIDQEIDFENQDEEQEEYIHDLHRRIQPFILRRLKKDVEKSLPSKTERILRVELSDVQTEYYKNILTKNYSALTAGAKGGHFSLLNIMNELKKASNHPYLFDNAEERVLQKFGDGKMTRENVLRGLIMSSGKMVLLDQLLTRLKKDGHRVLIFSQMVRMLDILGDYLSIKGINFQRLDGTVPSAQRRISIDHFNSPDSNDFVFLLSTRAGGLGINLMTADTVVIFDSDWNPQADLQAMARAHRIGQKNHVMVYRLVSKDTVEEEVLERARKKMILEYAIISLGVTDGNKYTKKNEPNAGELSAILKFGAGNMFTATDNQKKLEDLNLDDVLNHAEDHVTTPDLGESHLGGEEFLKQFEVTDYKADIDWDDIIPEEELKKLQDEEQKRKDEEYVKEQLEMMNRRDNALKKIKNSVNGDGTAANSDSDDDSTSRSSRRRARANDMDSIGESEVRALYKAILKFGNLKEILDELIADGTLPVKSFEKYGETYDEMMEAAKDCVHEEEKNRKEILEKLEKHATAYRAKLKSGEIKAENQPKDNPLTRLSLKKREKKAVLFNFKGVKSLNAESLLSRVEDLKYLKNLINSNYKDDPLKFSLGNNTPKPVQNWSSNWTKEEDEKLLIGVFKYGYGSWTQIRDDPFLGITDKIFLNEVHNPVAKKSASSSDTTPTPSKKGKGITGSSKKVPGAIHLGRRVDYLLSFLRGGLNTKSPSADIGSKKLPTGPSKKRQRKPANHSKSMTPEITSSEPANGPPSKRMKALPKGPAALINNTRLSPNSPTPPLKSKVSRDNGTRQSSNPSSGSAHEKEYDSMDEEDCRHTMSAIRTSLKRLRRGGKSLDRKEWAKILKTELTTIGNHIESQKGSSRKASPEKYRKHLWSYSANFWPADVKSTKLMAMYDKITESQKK

Chain of Protein translocase subunit SecA (Escherichia coli (strain K12)) (P10408 whole entry): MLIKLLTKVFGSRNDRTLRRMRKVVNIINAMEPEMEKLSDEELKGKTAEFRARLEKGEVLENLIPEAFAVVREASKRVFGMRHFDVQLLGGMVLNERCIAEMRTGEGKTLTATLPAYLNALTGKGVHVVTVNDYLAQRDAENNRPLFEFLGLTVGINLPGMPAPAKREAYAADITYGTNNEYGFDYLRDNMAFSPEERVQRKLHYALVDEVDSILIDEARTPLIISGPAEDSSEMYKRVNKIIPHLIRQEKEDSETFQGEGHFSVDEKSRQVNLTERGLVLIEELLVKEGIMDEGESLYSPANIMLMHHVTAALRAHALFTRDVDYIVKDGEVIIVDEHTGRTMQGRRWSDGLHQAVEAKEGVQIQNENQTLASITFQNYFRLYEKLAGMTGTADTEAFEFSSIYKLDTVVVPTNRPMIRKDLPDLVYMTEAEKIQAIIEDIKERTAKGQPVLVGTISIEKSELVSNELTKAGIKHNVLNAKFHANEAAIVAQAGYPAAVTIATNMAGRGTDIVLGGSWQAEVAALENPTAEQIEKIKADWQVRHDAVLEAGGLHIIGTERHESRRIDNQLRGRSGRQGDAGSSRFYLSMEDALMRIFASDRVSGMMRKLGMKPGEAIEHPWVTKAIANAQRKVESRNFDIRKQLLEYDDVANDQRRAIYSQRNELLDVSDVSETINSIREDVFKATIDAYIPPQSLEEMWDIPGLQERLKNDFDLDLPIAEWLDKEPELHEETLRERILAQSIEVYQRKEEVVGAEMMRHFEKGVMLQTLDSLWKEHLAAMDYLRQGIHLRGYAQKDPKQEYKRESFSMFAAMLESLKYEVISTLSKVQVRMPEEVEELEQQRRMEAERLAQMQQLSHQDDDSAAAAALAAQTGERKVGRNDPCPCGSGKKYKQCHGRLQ
Chain of Sialic acid-binding Ig-like lectin 9 (Homo sapiens) (Q9Y336 whole entry): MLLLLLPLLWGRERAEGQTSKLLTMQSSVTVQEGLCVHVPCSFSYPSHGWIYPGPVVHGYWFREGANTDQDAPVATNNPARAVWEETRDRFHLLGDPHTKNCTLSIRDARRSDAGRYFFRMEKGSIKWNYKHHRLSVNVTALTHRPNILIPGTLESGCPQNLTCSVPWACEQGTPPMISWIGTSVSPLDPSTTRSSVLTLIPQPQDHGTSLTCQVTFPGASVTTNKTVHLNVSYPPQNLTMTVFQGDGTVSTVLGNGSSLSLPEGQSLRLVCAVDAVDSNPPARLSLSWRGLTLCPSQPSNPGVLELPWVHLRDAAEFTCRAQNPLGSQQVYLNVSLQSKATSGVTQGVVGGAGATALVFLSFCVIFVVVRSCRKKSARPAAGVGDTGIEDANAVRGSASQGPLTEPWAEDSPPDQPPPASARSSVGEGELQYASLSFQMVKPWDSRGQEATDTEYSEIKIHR

As for `Cn1cnnc1C1CCCN(C(=O)c2ccccc2Cl)C1` (stereo unspecified), the Percent Effect in assay [1] is -3.26%; in [2], 18.2%; in [3], -0.796%; in assay [4] it was -3.37%; with Trypanosoma cruzi it was 1.67%; in assay [5], 0.632%. Further, the Percent Effect in assay [6] is 5.74%; in the assay filed under Homo sapiens, 6.09%; in assay [7], 11.4%; in assay [8], 25.9%; in assay [9] it was -17.8%.

As to `O=C(c1cscn1)N1C[C@H]2CCCC(OCc3cccnc3)[C@H]2C1` (stereo partly specified), the Percent Effect in assay [1] was -5.26%; in assay [2] it was 5.33%; in assay [3], -2.55%; in assay [4], 2.64%; in the assay on Trypanosoma cruzi, -0.193%; in assay [5], -37.5%. The Percent Effect in assay [6] was 9.06%; in the assay listed under Homo sapiens it was -6.53%; in [7], 1.04%; in [8], 12.5%; in assay [9] it was -5%.

For the compound `COc1ccc(C(CO)NC(=O)Nc2cccc(C#N)c2)cc1` (stereo unspecified), the Percent Effect was -1.84% in assay [1]; 16.2% in assay [2]; -2.87% in [3]; 19.4% in assay [4]; 3.86% in the assay with Trypanosoma cruzi; -0.952% in [5]. The Percent Effect is 15.3% in [6]; 8.24% in the assay filed under Homo sapiens; 7.94% in assay [7]; 17.1% in [8]; -9.96% in [9].

In the case of `CC(CN1CCOCC1)NCC1CCN(c2cnn(C)c(=O)c2)CC1` (stereo unspecified), the Percent Effect was -4.77% in assay [1]; -1.39% in [2]; -4.64% in [3]; 1.85% in assay [4]; -1.85% in the assay with Trypanosoma cruzi; -0.883% in [5]. Also, the Percent Effect in assay [6] was 4.21%; in the assay listed under Homo sapiens, -10.4%; in assay [7], 0%; in assay [8], -10.3%; in [9], 1.95%.

Turning to `O=C(Cc1ccccc1)N1CCC2(CC(=O)N(c3cccc(F)c3)C2)C1` (stereo unspecified), the Percent Effect is -5.5% in assay [1]; 2.7% in [2]; -5.09% in assay [3]; -3.6% in [4]; -1.86% in the assay on Trypanosoma cruzi; 1.74% in assay [5]. Besides, the Percent Effect in assay [6] is 6.09%; in the assay filed under Homo sapiens it was -6.6%; in assay [7], 3.23%; in assay [8], 3.7%; in assay [9], 2.85%.

For `Cc1cc(C2CCCN2C(=O)c2cc3c(s2)CCC3)on1` (stereo unspecified), the Percent Effect was -6.23% in [1]; 5.26% in [2]; 2.83% in [3]; 3.1% in assay [4]; 6.58% in the assay on Trypanosoma cruzi; -1.92% in [5]. The Percent Effect is 14.4% in assay [6]; -0.279% in the assay listed under Homo sapiens; 0.49% in [7]; 4.88% in assay [8]; -7.02% in [9].

For `CC(=O)c1cccc(OCCCC(=O)N(C)Cc2cccc(O)c2)c1`, the Percent Effect in assay [1] is -2.9%; in assay [2], 2.7%; in assay [3] it was 5.1%; in assay [4], 4.56%; in the assay on Trypanosoma cruzi, 0.193%; in [5], 4.29%. Besides, the Percent Effect in assay [6] is 3.28%; in the assay listed under Homo sapiens it was 8.19%; in [7], -0.529%; in [8] it was 0%; in assay [9] it was -3.66%.

Turning to `O=C(Nc1nncs1)NC1CCOc2ccccc21` (stereo unspecified), the Percent Effect in [1] is -3.81%; in assay [2], 2.74%; in assay [3], 5.12%; in assay [4], -2.09%; in the assay with Trypanosoma cruzi it was -6.55%; in [5], -0.399%. Moreover, the Percent Effect in assay [6] is 9.85%; in the assay listed under Homo sapiens it was 17%; in assay [7] it was 2.08%; in assay [8] it was 13.6%; in [9], -8.1%.

As for `Cc1cc(NC(=O)NCC(O)c2ccc(Cl)cc2Cl)n(C)n1` (stereo unspecified), the Percent Effect in assay [1] was -2.82%; in [2], -2.63%; in assay [3], 1.15%; in assay [4], 8.57%; with Trypanosoma cruzi it was 0.376%; in [5], -0.383%. The Percent Effect is -2.17% in [6]; -20.8% in the assay listed under Homo sapiens; -0.49% in [7]; -75.6% in assay [8]; -5.69% in assay [9].

On to `CC1CN(C)c2ccccc2CN1C(=O)c1ccc[nH]1` (stereo unspecified), for which the Percent Effect in [1] is -4.68%; in assay [2], 5.48%; in assay [3], -8.65%; in assay [4], -2.78%; with Trypanosoma cruzi, -0.196%; in assay [5], 0.455%. Further, the Percent Effect in assay [6] was 12.9%; in the assay listed under Homo sapiens it was 20.4%; in assay [7], 5.38%; in [8] it was 10%; in [9], -4.57%.

With `CNc1oc(-c2ccc(OC)c(S(=O)(=O)N3CCCCC3)c2)nc1C#N`, the Percent Effect is -1.33% in assay [1]; 1.33% in assay [2]; 15.5% in [3]; 7.55% in assay [4]; -5.7% with Trypanosoma cruzi; -6.51% in [5]. The Percent Effect in [6] is 9.98%; in the assay filed under Homo sapiens, -4.26%; in assay [7] it was 5.29%; in assay [8] it was 2.56%; in assay [9] it was -9.36%.
